Among all 77,000 compounds or so, about 4,600 (6%) were called active. Not shown: some 1% with an inconclusive outcome.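 How the source made its calls: active means mean inhibition above about 93%, with at least 55% of replicates each passing it (limit read from the data, passing the limit was not always enough); inconclusive means only one of those two conditions holds; inactive means neither condition holds.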 The full list was thinned out, with actives kept by preference.

A short description of the assay: growth inhibition of T. cruzi in host fibroblasts – cell-based, beta-gal Tulahuen parasites, NIH3T3 host, luminescence, primary screen (AID 624255). To be noted: T. cruzi beta-gal in NIH3T3, GalScreen luminescence, 90 h; at 8.34 µM; hits give high values.
In the case of `CO[C@@H]1CN(C)C(=O)c2ccc(NC(=O)Nc3ccccc3)cc2OC[C@@H](C)N(C(=O)CN(C)C)C[C@H]1C`, the inhibition (as a rule, the drop in the measured response relative to a control, in per cent) is -44.4% (inactive).
In the case of `Cc1noc(C)c1S(=O)(=O)N(C)C[C@@H]1Oc2ccc(NC(=O)Cn3cnnn3)cc2CC(=O)N([C@@H](C)CO)C[C@@H]1C`, the inhibition was -16.4% (inactive).
With `CN1C[C@@H]2[C@H](c3ccccc31)[C@H](CO)N2C(=O)Nc1ccc(F)cc1` the figure was 15.1% (inactive); with `O=S(=O)(c1ccccc1)N1CCCCN2[C@H](C1)[C@H](c1ccc(-c3ccccc3)cc1)[C@@H]2CO`, 94.7% (inactive); with `CCC(=O)N(C)C[C@@H]1Oc2ncc(C#Cc3ccccc3)cc2C(=O)N([C@@H](C)CO)C[C@H]1C`, 87.1% (inactive).
With `Cc1noc(C)c1NC(=O)Nc1ccc2c(c1)C(=O)N([C@H](C)CO)C[C@@H](C)[C@H](CN(C)C(=O)Nc1cccc3ccccc13)OCCCC[C@@H](C)O2` the figure was 80.3% (inactive); with `Cc1cccc(S(=O)(=O)N2CC[C@@H]3[C@H]2c2cc(C#Cc4ccccc4F)ccc2N[C@@H]3CO)c1`, 62.9% (inactive); with `CCCC(=O)Nc1ccc2c(c1)C(=O)N(C)[C@H]1CC[C@@H](CC(=O)NCc3ccccc3)O[C@@H]1CO2`, -21.7% (inactive).
With `COc1cccc(S(=O)(=O)N2CCCCN3[C@H](C2)[C@H](c2ccc(C#CC(C)C)cc2)[C@@H]3CO)c1` the figure was 118% (active).
For the molecule `CN(C)C(=O)C[C@@H]1CC[C@H](NC(=O)NC2CCCC2)[C@H](CO)O1`, the inhibition was -49.3% (inactive).
Consider `C[C@@H]1CN([C@@H](C)CO)S(=O)(=O)c2ccc(C3=CCCCC3)cc2O[C@@H]1CN(C)Cc1cccc(C(=O)O)c1`, for which the inhibition was 24% (inactive).
In the case of `COc1ccccc1C#Cc1ccc([C@@H]2[C@H](CO)N3CCCCN(C(=O)C4CC4)C[C@@H]23)cc1`, the inhibition was 110% (active).
Take `Cc1ccccc1-c1ccc2c(c1)O[C@H](CN(C)C)[C@H](C)CN([C@@H](C)CO)S2(=O)=O`: the inhibition is 15.2% (inactive).
The result for `CS(=O)(=O)N1[C@@H](C#N)[C@H](c2ccc(C#CC3CCCCC3)cc2)[C@@H]1CO` reads 105% (active); that for `C[C@@H]1CN([C@H](C)CO)C(=O)c2cc(NC(=O)Nc3ccccc3)ccc2O[C@@H](C)CCCCO[C@H]1CN(C)Cc1ccc(C(F)(F)F)cc1`, 73.3% (inactive).
The result for `COCCNC(=O)C[C@H]1CC[C@H]2[C@H](COc3ccc(NC(=O)C4CCOCC4)cc3C(=O)N2C)O1` reads 17.3% (inactive); that for `COc1ccccc1-c1ccc2c(c1)O[C@@H](CN(C)C)[C@H](C)CN([C@H](C)CO)S2(=O)=O`, 102% (active); that for `C/C=C/c1cnc2c(c1)C(=O)N([C@@H](C)CO)C[C@@H](C)[C@@H](CN(C)C(=O)C1CCOCC1)O2`, -31.5% (inactive).
The result for `COc1ccc(S(=O)(=O)Nc2ccc3c(c2)C(=O)N([C@@H](C)CO)C[C@H](C)[C@H](CN(C)S(=O)(=O)c2ccc(F)cc2)OCCCC[C@@H](C)O3)cc1` reads 94.5% (inactive); that for `CS(=O)(=O)N1[C@H](C(=O)NCc2ccncc2)[C@@H](CO)[C@@H]2Cn3c(ccc(C4=CCCCC4)c3=O)[C@@H]21`, 58.6% (inactive).
Consider `C[C@@H](O)C#Cc1ccc([C@H]2[C@H](CO)N3CCCCN(C(=O)c4ccc(F)cc4)C[C@@H]23)cc1`, for which the inhibition is -25.9% (inactive).
`CN(C)C(=O)c1ccc(-c2ccc([C@@H]3[C@@H](CO)N4CCCCN(CC5CC5)C[C@H]34)cc2)cc1`: the inhibition is 11.3% (inactive).
With `C[C@@H]1CN([C@@H](C)CO)S(=O)(=O)c2ccc(C#Cc3ccncc3)cc2O[C@@H]1CN(C)S(=O)(=O)c1ccccc1` the figure was 11.5% (inactive).
With `Cc1ccccc1S(=O)(=O)N1CC[C@H]2[C@H](CO)Nc3ccc(-c4cccc(F)c4)cc3[C@H]21` the figure was 100% (active); with `CCC(=O)N1[C@@H]2c3ccc(-c4cccnc4)c(=O)n3C[C@H]1[C@H](CO)[C@H]2C(=O)N1CCc2ccccc2C1`, 29.4% (inactive); with `COc1ccccc1-c1ccc([C@@H]2[C@@H](CO)N3CCCCN(S(=O)(=O)c4cn(C)cn4)C[C@H]23)cc1`, 42.2% (inactive).
With `C[C@@H]1CCCCO[C@@H](CN(C)Cc2ccccc2)[C@H](C)CN([C@H](C)CO)C(=O)c2cc(NC(=O)Nc3cccc4ccccc34)ccc2O1` the figure was 112% (active); with `CC(=O)Nc1ccc2c(c1)C(=O)N(C)[C@H]1CC[C@H](CC(=O)NCc3ccccc3Cl)O[C@H]1CO2`, -40.6% (inactive).
In the case of `C[C@@H]1CN([C@H](C)CO)C(=O)c2cc(NC(=O)c3ccccc3)ccc2O[C@@H](C)CCCCO[C@H]1CN(C)C(=O)c1ccncc1`, the inhibition was -20.8% (inactive).
The result for `C[C@@H]1CN([C@H](C)CO)C(=O)c2cccc(NS(=O)(=O)c3cn(C)cn3)c2O[C@H]1CN(C)CC1CC1` reads 27.4% (inactive).
With `COc1ccc(S(=O)(=O)Nc2ccc3c(c2)C(=O)N([C@@H](C)CO)C[C@H](C)[C@H](CN(C)Cc2ccc(C(F)(F)F)cc2)OCCCC[C@@H](C)O3)cc1` the figure was 63.1% (inactive); with `C[C@@H]1CCCCO[C@H](CN(C)C(=O)Nc2cccc3ccccc23)[C@@H](C)CN([C@@H](C)CO)C(=O)c2cc(NC(=O)Nc3ccc(F)cc3)ccc2O1`, 91.1% (inactive).
For `C/C=C/c1ccc2c(c1)O[C@H](CN(C)Cc1ccccc1)[C@H](C)CN([C@@H](C)CO)S2(=O)=O`, the inhibition was 62.6% (inactive).
For `CC(=O)N(C)C[C@H]1Oc2cc(-c3ccc(C)cc3)ccc2S(=O)(=O)N([C@@H](C)CO)C[C@@H]1C`, the inhibition was 98.5% (inactive).
On to `COc1ccc(S(=O)(=O)N2CCCCN3[C@@H](CO)[C@@H](c4ccc(C#CCC(C)C)cc4)[C@@H]3C2)cc1`, for which the inhibition was 34.4% (inactive).
The result for `O=C(Nc1ccc2c(c1)[C@@H]1C[C@H](CC(=O)N3CCOCC3)O[C@@H](CO)[C@@H]1O2)c1ccc2c(c1)OCO2` reads 103% (active).
The result for `C[C@H]1CN([C@@H](C)CO)C(=O)c2ccccc2-c2ccccc2CO[C@@H]1CN(C)S(=O)(=O)c1ccc(C(F)(F)F)cc1` reads 105% (active); that for `C[C@@H]1CN([C@@H](C)CO)C(=O)c2cc(NC(=O)Nc3ccc4c(c3)OCO4)ccc2O[C@@H](C)CCCCO[C@@H]1CN(C)Cc1ccccc1`, 41.8% (inactive); that for `COCC(=O)N1C[C@H]2[C@@H](c3ccccc31)[C@@H](CO)N2Cc1ccccc1`, -14.2% (inactive).
With `COc1ccc(-c2ccc([C@@H]3[C@@H](CO)N4CCCCN(C(=O)NC(C)C)C[C@H]34)cc2)cc1`, the inhibition was 73.2% (inactive).
For the molecule `C/C=C/c1ccc([C@H]2[C@@H](CO)N(C(C)=O)[C@H]2CNC(=O)c2ccncc2)cc1`, the inhibition was 72.7% (inactive).
With `C[C@@H]1CN([C@H](C)CO)C(=O)c2cc(NS(=O)(=O)c3cccs3)ccc2O[C@@H](C)CCCCO[C@@H]1CN(C)S(=O)(=O)c1cccs1` the figure was -40.5% (inactive); with `CN1c2ccc(-c3ccccc3)cc2[C@@H]2[C@@H](CCN2C(=O)c2ccccc2)[C@H]1CO`, 62.4% (inactive).
The result for `Cc1ccccc1-c1ccc([C@@H]2[C@@H](CO)N3CCCCN(C(=O)Nc4cccc(F)c4)C[C@H]23)cc1` reads 91.9% (inactive); that for `C[C@@H]1CCCCO[C@@H](CN(C)C(=O)Cc2ccccc2)[C@@H](C)CN([C@@H](C)CO)C(=O)c2cc(NC(=O)c3ccccc3)ccc2O1`, 60.5% (inactive).
Consider `C[C@H]1CN([C@@H](C)CO)C(=O)c2cc(-c3ccccc3)cnc2O[C@H]1CN(C)C(=O)C1CCOCC1`, for which the inhibition was 60.3% (inactive).
With `CCNC(=O)[C@@H]1[C@@H](CO)[C@@H]2Cn3c(ccc(-c4ccncc4)c3=O)[C@@H]2N1Cc1cc(F)ccc1F` the figure was 80.1% (inactive).
The result for `O=S(=O)(c1ccccc1)N1CC[C@@H]2[C@H]1c1cc(C#Cc3cccc(F)c3)ccc1N[C@@H]2CO` reads 102% (active).
For `CCC(=O)Nc1ccc2c(c1)C(=O)N(C)[C@@H]1CC[C@@H](CC(=O)NCc3ccccc3Cl)O[C@H]1CO2`, the inhibition was 5.11% (inactive).
With `C[C@H](CO)N1C[C@H](C)[C@@H](CN(C)S(=O)(=O)c2cccc(F)c2)Oc2ncc(-c3cccc(F)c3)cc2C1=O` the figure was 49.3% (inactive); with `O=C(Nc1ccccc1)N[C@@H]1CC[C@H](CCNS(=O)(=O)c2ccccc2F)O[C@@H]1CO`, -32.8% (inactive).
Regarding `C[C@@H]1CN([C@H](C)CO)S(=O)(=O)c2ccc(C3=CCCC3)cc2O[C@H]1CN(C)Cc1ccccc1F`, the inhibition is 118% (active).
With `COc1cccc(S(=O)(=O)N(C)C[C@H]2Oc3cc(C#CCN(C)C)ccc3S(=O)(=O)N([C@H](C)CO)C[C@H]2C)c1` the figure was 75.2% (inactive); with `C[C@@H]1CN([C@@H](C)CO)S(=O)(=O)c2ccc(C#Cc3ccc(F)cc3)cc2O[C@H]1CN(C)C(=O)NC1CCCC1`, 114% (active).
With `C[C@@H]1CN([C@@H](C)CO)S(=O)(=O)c2ccc(C#CCC3CCCC3)cc2O[C@@H]1CN(C)C` the figure was 2.02% (inactive); with `CCNC(=O)C[C@H]1CC[C@@H]2[C@H](COC[C@H](O)CN2S(=O)(=O)c2ccc(Oc3ccccc3)cc2)O1`, 2.89% (inactive).
For the molecule `O=C(C[C@H]1C[C@H]2c3cc(NC(=O)C4CCOCC4)ccc3O[C@H]2[C@@H](CO)O1)NCC1CC1`, the inhibition was -5.99% (inactive).
The result for `CC(C)NC(=O)N(C)C[C@@H]1Oc2ncc(-c3ccc(C(=O)N(C)C)cc3)cc2C(=O)N([C@H](C)CO)C[C@H]1C` reads 35.4% (inactive).
`COc1ccc(C#Cc2ccc([C@H]3[C@@H](CO)N4CCCCN(C(=O)Nc5ccccc5)C[C@H]34)cc2)cc1`: the inhibition was 80.4% (inactive).
With `CCCNC(=O)N(C)C[C@@H]1Oc2ncc(C#Cc3ccccc3F)cc2C(=O)N([C@@H](C)CO)C[C@H]1C` the figure was 116% (active).
The result for `C[C@@H]1CCCCO[C@@H](CN(C)C(=O)Nc2ccc(C(F)(F)F)cc2)[C@H](C)CN([C@H](C)CO)C(=O)c2cc(NC(=O)C3CCCCC3)ccc2O1` reads 82.6% (inactive); that for `C[C@@H]1CN([C@H](C)CO)C(=O)c2cc(NC(=O)Cc3ccccc3)ccc2O[C@@H](C)CCCCO[C@H]1CN(C)C(=O)Cc1ccccc1`, -33.3% (inactive).

(Values after PubChem BioAssay AID624255 (Broad Institute, 2012).)
